EBV gp42 block = EBV gp42 inhibition. Q1HVG2. Fluorescence polarization binding assay, mP read-out. inhibition, % (tested at 21.74 µM). 220,000 compounds, 0.42% hits; in the data active = inhibition above about 50%
GLD-1 TGE inh = GLD-1-TGE RNA interaction inhibition (C. elegans); AID 2280; purified GLD-1 + fluorescein TGE RNA, fluorescence polarization; 320,000 compounds, 0.44% hits; inhibition, % at 5.96 µM;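 active = percent inhibition above a per-plate cutoff, the plate mean of test compounds plus 3 SD, cut at about 30% in these data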;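 note: 0% = DMSO wells with GLD-1 and probe and 100% = wells lacking GLD-1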
MCL1 BIM primary = disrupts human MCL1 binding to BIM-BH3 peptide; Q07820; GST-MCL1 / FITC-Bim-BH3 fluorescence polarization; inhibition, % at 10.9 µM; 320,000 compounds, 0.68% hits;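 active = inhibition above the mean inhibition of all tested compounds plus 3 SD, set per campaign, cut at about 40% in these data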;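 note: 0% = DMSO wells and 100% = unlabeled Bim-BH3 peptide control; higher means more loss of mP so more displacement of Bim peptide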
E coli Lon inh = E. coli protease La inhibition; P0A9M0; purified E. coli Lon protease, fluorescence polarization; inhibition, % at 7.94 µM; 360,000 compounds, 0.42% hits; AID 602123; in the data active = inhibition above about 13%, passing the limit was not always enough;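 note: 0% = enzyme with probe and DMSO and 100% = no enzyme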
Target sequence (P0A9M0 whole entry, looked up): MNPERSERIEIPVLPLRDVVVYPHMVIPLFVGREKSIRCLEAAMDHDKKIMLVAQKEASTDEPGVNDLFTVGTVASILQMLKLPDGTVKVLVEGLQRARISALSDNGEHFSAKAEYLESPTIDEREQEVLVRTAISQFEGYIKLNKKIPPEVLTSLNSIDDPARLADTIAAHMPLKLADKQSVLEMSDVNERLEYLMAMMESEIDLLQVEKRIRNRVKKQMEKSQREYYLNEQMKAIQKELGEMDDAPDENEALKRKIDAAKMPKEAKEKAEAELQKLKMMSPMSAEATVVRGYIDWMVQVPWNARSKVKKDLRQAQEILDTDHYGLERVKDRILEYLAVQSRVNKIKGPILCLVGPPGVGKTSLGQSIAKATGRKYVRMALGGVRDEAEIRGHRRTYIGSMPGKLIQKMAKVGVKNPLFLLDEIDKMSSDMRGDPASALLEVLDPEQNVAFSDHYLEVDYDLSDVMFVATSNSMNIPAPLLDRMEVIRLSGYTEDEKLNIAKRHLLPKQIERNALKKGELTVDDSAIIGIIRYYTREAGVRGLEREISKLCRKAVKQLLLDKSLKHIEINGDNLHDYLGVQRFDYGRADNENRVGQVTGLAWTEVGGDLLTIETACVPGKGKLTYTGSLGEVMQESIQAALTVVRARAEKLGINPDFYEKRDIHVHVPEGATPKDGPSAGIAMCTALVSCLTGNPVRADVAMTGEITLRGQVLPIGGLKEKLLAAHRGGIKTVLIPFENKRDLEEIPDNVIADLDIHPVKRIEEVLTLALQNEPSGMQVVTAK
BCLXL inh = inhibitors of human Bcl-xL | AID 2129 | GST-Bcl-xL / FITC-Bim BH3 peptide fluorescence polarization | Q07817 | 320,000 compounds, 0.7% hits | inhibition, % at 10.9 µM;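 active = inhibition above the mean of all tested compounds plus 3 SD, cutoff set per campaign, cut at about 30% in these data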;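 note: 0% = DMSO wells and 100% = unlabeled Bim-BH3 peptide competitor; inhibitors lower millipolarization by displacing the labeled peptide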
MEX-5 binding = C. elegans MEX-5 TCR-2 RNA binding activity; MEX-5/FITC-TCR2 RNA binding, fluorescence polarization; active compounds read low; activity score (negative = inhibition of binding), % at 10 µM; 300,000 compounds, 0.38% hits; AID 1832;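 active = inhibition past about -25% in most replicates, and total fluorescence under double the plate's negative control median, limit read from the data; inconclusive = replicates evenly split on the limit, or fluorescence at least double controls; inactive = too little inhibition in most replicates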;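 note: 0% = DMSO and -100% = 5 µM competing unlabeled TCR2 RNA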
* hit, by the source's call; ? = inconclusive; . = no result given. Hits are enriched below; roughly 1.4% of the tested compounds scored in any of these assays.

SMILES	EBV gp42 block	GLD-1 TGE inh	MCL1 BIM primary	E coli Lon inh	BCLXL inh	MEX-5 binding
OCC1CCCN(Cc2cn(Cc3ccccc3)nc2-c2cc3ccccc3o2)C1 (centres undefined)	-18	-5	1	-2	5	0
O=C(Nc1nc2c(s1)CN(Cc1ccccc1)CC2)c1cccc(S(=O)(=O)N2CCc3ccccc32)c1	111*	29	61*	-113	55*	-22
Oc1ccc(-c2cnns2)c(O)c1	-33	19	14	1	18	-61*
CN(CC(=O)Nc1ccccc1Cl)C(=O)CCc1nc2ccccc2c(=O)[nH]1	.	25	31	-14	31*	-11
COC(=O)c1ccc2c(=O)sc(N3CCC(C(N)=O)CC3)nc2c1	85*	10	20	-3	16	-2
N#Cc1cc(C(=O)c2cc(F)ccc2O)cn(-c2nccs2)c1=O	21	11	-1	-261	38*	?
COc1cccc(NC(=O)CNC(=O)N2CC(=O)Nc3ccccc32)c1	.	1	8	-9	44*	-1
CCOc1ccc2nc(SCC(=O)N3c4ccccc4Sc4ccccc43)sc2c1	-3	1	5	16	2	-2
COCCN1C=C2C(=O)C(C)(OC(=O)CCC(=O)OC)C(=O)C=C2C=C1C1CC1 (centres undefined)	14	23	30	23	29	-10
Cc1ccc(C2=CC(c3ccccc3)n3ncnc3N2)cc1 (centres undefined)	.	8	14	11	16	0
CCOc1ccc(CC(=O)NCc2ccc3c(c2)cc(C)n3C)cc1	-11	11	5	-3	1	-4
CCCC(=O)Nc1ccc2c(c1)c1ccccc1n2CC	-6	2	-2	-4	2	.
COc1cc(NC(=O)CSc2cc(C)c3cc(C)cc(C)c3n2)c(C(=O)O)cc1OC	-9	7	2	-9	0	0
N#CC(c1ccc(Cl)cc1)c1ccc(Cl)nn1 (centres undefined)	-20	0	6	7	0	-2
Cc1cccn2c(=O)c3cc(C#N)c(=N)n(Cc4ccncc4)c3nc12	5	8	8	.	4	-1
COc1ccccc1-c1ccc2c(c1)C(C)(Cc1ccc(Cl)cc1)C(=O)N2 (centres undefined)	.	.	.	0	.	.
Cc1ccc(CS(=O)(=O)CC(C)(O)c2ccccc2)cc1 (centres undefined)	.	-4	-6	0	-2	1
CN1/C(=C\C=C2/SC(=S)N(CC(=O)O)C2=O)C(C)(C)c2ccccc21	-138	-38	-13	-313	36*	?
O=C1S/C(=C/c2ccc(N3CCOCC3)o2)C(=O)N1Cc1ccc(F)cc1	-39	-114	-117	-130	-72	-1
CCSc1nnc(-c2sc3nnc(-c4ccccc4)c(-c4ccccc4)c3c2N)o1	167*	-31	-8	-70	15	?
Cc1nn(CC(=O)Nc2ccc(S(=O)(=O)N(C)C)cc2)c(C)c1[N+](=O)[O-]	-5	1	-7	0	0	1
Cc1ccc2oc(=O)c(/C=C(\O)c3cccs3)nc2c1	-79	1	-63	-1	-33	-45*
COc1ccccc1C(=O)n1nc(-c2ccco2)nc1SC	-5	8	3	-3	2	.
O=C1/C(=N\S(=O)(=O)c2cccs2)C([n+]2ccc(CCCc3ccccc3)cc2)=C([O-])c2ccccc21	35	3	11	-3	13	-40*
COC(=O)C1=C(C)N=C2SC(C#N)=C(N)N2C1c1cccc(OC)c1 (centres undefined)	-21	0	-5	-7	0	-28*
N#CC1=C(N)N2C(=C(C#N)C1c1ccccc1)Sc1ccccc12 (centres undefined)	90*	-3	-3	.	-1	-33*
COc1cc(/C=C2\SC(=O)N(Cc3ccc(Cl)cc3)C2=O)cc([N+](=O)[O-])c1O	90*	.	.	-4	.	.
Cc1cc(/C=N/Nc2ccc([N+](=O)[O-])cn2)c(C)n1-c1ccc(C(=O)O)cc1	61*	-7	-33	-21	-3	-2
O=C(CN1CCN(C(=O)CN2C(=O)NC3(CCCC3)C2=O)CC1)Nc1cccc(F)c1	.	4	-20	-10	-10	.
